The values that follow come from ChEMBL document CHEMBL1201862, “PubChem BioAssay data set” (2004).

Screen size: about 400,000 compounds; about 2,100 (0.53%) were called active. Another 14% or so got no clear call; they are omitted. How the calls were made is not given here. Many of the other results were omitted from the sample, so actives are more common in it than they were.

Chain of Ataxin-2 (Homo sapiens) (Q99700 whole entry): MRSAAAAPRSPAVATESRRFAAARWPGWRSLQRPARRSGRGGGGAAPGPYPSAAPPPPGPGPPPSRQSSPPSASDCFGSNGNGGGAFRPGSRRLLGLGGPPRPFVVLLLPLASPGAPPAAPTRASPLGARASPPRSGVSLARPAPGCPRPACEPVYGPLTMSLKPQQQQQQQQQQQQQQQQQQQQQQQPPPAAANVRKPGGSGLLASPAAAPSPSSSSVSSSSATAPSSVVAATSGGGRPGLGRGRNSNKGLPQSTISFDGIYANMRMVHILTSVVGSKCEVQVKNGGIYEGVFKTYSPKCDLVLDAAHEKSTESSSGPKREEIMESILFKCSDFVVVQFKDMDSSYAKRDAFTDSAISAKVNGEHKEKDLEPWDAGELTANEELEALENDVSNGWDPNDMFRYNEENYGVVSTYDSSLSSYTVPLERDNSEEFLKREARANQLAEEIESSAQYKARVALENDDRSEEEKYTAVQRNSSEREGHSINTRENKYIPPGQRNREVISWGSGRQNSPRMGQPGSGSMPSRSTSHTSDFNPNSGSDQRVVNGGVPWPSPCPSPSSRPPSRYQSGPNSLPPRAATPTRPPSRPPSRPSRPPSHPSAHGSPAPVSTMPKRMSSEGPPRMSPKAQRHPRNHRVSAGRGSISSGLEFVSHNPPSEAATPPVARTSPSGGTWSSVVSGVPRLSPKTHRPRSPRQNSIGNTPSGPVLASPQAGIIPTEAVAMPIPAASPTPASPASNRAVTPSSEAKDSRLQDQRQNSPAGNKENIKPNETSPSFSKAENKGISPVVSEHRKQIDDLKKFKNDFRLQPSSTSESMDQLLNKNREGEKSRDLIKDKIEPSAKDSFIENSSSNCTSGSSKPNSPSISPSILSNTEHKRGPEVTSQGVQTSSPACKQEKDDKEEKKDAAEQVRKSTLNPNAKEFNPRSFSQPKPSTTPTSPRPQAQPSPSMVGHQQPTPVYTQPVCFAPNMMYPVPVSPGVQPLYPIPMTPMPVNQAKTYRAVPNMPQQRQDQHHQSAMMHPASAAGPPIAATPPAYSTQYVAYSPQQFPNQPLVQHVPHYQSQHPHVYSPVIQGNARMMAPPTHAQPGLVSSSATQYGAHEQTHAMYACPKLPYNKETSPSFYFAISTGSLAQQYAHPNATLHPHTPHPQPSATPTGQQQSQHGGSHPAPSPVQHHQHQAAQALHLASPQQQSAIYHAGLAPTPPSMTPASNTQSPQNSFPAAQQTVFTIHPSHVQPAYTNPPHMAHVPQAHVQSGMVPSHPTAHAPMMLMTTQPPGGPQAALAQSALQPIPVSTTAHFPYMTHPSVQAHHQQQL

This experiment addresses Ataxin-2 (Homo sapiens) (UniProt Q99700). The experiment can be described thus: qHTS for Inhibitors of ATXN expression. The experiment is classed as functional. Background: Quantitative high-throughput screening tests each substance at several concentrations.
For `Nc1ccc(C(=O)N/N=C\c2ccc(OC(=O)c3ccccc3Cl)cc2)cc1`, the Potency result is “inactive”.

On to `Cc1nn(Cc2ccc(Cl)cc2Cl)c(C)c1NC(=O)CCl`, for which the Potency was 25.1 µM (active).

`O=C(Cn1ncc(Cl)c(Cl)c1=O)N1CCN(Cc2ccccc2)CC1`: the Potency was 39.8 µM (active).

On to `Cn1c(C(=O)NCC2CCCO2)cc2c(=O)n3ccccc3nc21` (centres undefined), for which the Potency entry was “inactive”.

For `CCOC(=O)/C=c1\s/c(=C\c2ccc3cc(OC)ccc3c2)c(=O)n1CC(=O)NCc1ccc2c(c1)OCO2`, the Potency entry was “inactive”.

In the case of `CN(C(=O)COC(=O)c1cc2ccccc2cc1O)c1ccccc1`, the Potency result was “inactive”.

In the case of `O=C(CSc1nnc(-c2cccc(Br)c2)o1)N1CCNC1=O`, the Potency entry was “inactive”.

For the compound `COCCNC(=O)c1cc2nc3c(c(C(F)(F)F)n2n1)CCc1ccccc1-3`, the Potency entry was “inactive”.

`CCN1/C(=C\c2ccc3ccccc3[n+]2CC)Sc2cc(C)ccc21`: the Potency was 44.7 µM (active).

Turning to `CCOC(=O)CCc1c(C)c2cc3c(c(C)c2oc1=O)OCN(CCc1ccccc1OC)C3`, the Potency entry was “inactive”.

As to `CCOC(=O)c1c(CSc2ccc(CC)cc2)oc2ccc(O)c(CN(C)C)c12`, the Potency is 22.4 µM (active).

Turning to `CCCn1c(=O)c(C(=O)Nc2ccccc2C)c(O)c2ccccc21`, the Potency entry was “inactive”.

Turning to `Cc1cccc(CNC(=O)CCCn2nc(C)c3c(C)n(-c4ccccc4)nc3c2=O)c1`, the Potency result was “inactive”.

As to `COc1cc(C(Nc2ccccn2)c2ccc3ccc(C)nc3c2O)cc(OC)c1O` (centres undefined), the Potency was 39.8 µM (active).

For `COC(=O)C1=C(C)N(Cc2ccccc2)C(NCc2cc(OC)c(OC)c(OC)c2)=N[C@H]1c1ccc(Br)cc1`, the Potency was 35.5 µM (active).

On to `Oc1ncc(I)cc1I`, for which the Potency entry is “inactive”.

On to `CC(C)(C)NC(=O)C(c1ccncc1)N(C(=O)C1CSC(=O)C1)c1ccccc1` (centres undefined), for which the Potency entry was “inactive”.

Turning to `Cc1cccn2c(=O)c3cc(C(=O)NCC4CCCO4)c(=N)n(Cc4cccnc4)c3nc12` (centres undefined), the Potency result was “inactive”.

`COc1ccc(C2Nc3cc(OC)ccc3-n3cccc32)cc1` (centres undefined): the Potency entry is “inactive”.

In the case of `Nc1[nH]c(C(=O)c2ccccc2)c(-c2ccccc2C(F)(F)F)c1C(=O)NCCc1c[nH]c2ccccc12`, the Potency was 25.1 µM (active).

For the compound `COc1ccc(N2CC(C(=O)N[C@@H](C)C(=O)NCc3ccccc3OC)CC2=O)cc1` (some centres undefined), the Potency entry is “inactive”.

With `CC(Oc1cc(F)ccc1[N+](=O)[O-])C(=O)Nc1ccc(S(=O)(=O)N2CCCC2)cc1` (centres undefined), the Potency entry is “inactive”.

For `O=C(Nc1ccc(C(=O)NCCCN2CCN(c3ccc(F)cc3)CC2)cc1)C1=CSCCO1`, the Potency result is “inactive”.

`O=C(CN1CCN(c2ccccc2)CC1)Nc1scc2c1c(=O)oc1ccccc12`: the Potency entry was “inactive”.

Turning to `O=C1CN(C(=O)NCC(=O)N2CCCC2)c2ccccc2N1`, the Potency entry was “inactive”.

Take `COc1ccc(-c2c(C(F)(F)F)nn3c(O)cc(-c4ccccc4)nc23)cc1`: the Potency entry is “inactive”.

As for `Nc1ccc2[nH]c(-c3ccc(Cl)cc3)nc2c1`, the Potency was 31.6 µM (active).

With `COc1cccc(-c2[nH]c(C(=O)NCC3CCCO3)cc3c4ccccc4nc2-3)c1` (centres undefined), the Potency is 17.8 µM (active).

`O=C(c1ccc(Cl)cc1)n1cnc2ccccc21`: the Potency result is “inactive”.

In the case of `O=C(NCCC1=CCCCC1)c1coc(=O)c(Br)c1`, the Potency was 31.6 µM (active).

For `COc1cc2c(cc1OC)CN(C1CCC(C(C)(C)C)CC1)CC2` (centres undefined), the Potency entry was “inactive”.

On to `COc1ccc(C2CC(c3ccccc3Cl)=NN2c2ccc(S(N)(=O)=O)cc2)cc1` (centres undefined), for which the Potency entry is “inactive”.

Turning to `CCOC(=O)c1c(-c2ccc(C)o2)csc1NC(=S)NC(=O)N(C)C`, the Potency was 39.8 µM (active).

Turning to `C=CCN(CC=C)C(=O)c1ccc(OC2CCN(S(=O)(=O)N(C)C)CC2)cc1`, the Potency entry is “inactive”.

On to `CCC1CCCCN1c1nc2c(C=O)c(C)nn2c2ccccc12` (centres undefined), for which the Potency entry was “inactive”.

For the compound `O=C(CC1N=C2c3ccccc3N=C(SCC(=O)Nc3cccc(C(F)(F)F)c3)N2C1=O)NCc1cccs1` (centres undefined), the Potency is 39.8 µM (active).

Take `O=C(NCC(c1ccco1)N1CCCC1)c1cc(S(=O)(=O)N2CCOCC2)ccc1Cl` (centres undefined): the Potency result is “inactive”.

As for `SC1=NCN(Cc2ccco2)CN1`, the Potency entry is “inactive”.

Take `CC(C)(C)c1ccc2c(c1)N(CC(=O)N1CCCC1)C(=O)CO2`: the Potency result was “inactive”.

In the case of `CCn1c(COc2cccc(C)c2)nnc1SCC(=O)NC1CCCC1`, the Potency entry is “inactive”.

For `O=C(O)c1ccc(S(=O)(=O)N2CCN(c3ccccn3)CC2)cc1`, the Potency entry was “inactive”.

On to `Fc1ccc(CN2CCN(c3ncccn3)CC2)c(F)c1`, for which the Potency entry is “inactive”.

For `CCN(c1ccccc1)S(=O)(=O)c1ccc(Cl)c(C(=O)N2CCCC2)c1`, the Potency result is “inactive”.

Take `CCC1(CC)Nc2ccccc2C(=O)N1c1ccc(OC)cc1`: the Potency result was “inactive”.

On to `O=S(=O)(c1ccc2nc(N3CCN(c4ccccc4)CC3)ccc2c1)N1CCCCC1`, for which the Potency result was “inactive”.

As to `Oc1ccccc1C1SC(c2ccccc2O)SC(c2ccccc2O)S1` (centres undefined), the Potency is 20 µM (active).

`COc1ccc(/C=C/C(=O)Nc2ccc(S(=O)(=O)N3CCOCC3)cc2)c(OC)c1`: the Potency entry is “inactive”.

For the compound `CCOC(=O)C1=C(C)N=c2s/c(=C/c3ccc(OCC(=O)O)c(OC)c3)c(=O)n2C1c1ccc(Cl)cc1` (centres undefined), the Potency result is “inactive”.

Take `Cc1cccc(CS(=O)(=O)c2ncc(Cl)c(C(=O)NCc3ccccc3)n2)c1`: the Potency is 31.6 µM (active).

`Cc1ccc(N=C(S)NCCc2c[nH]c3ccccc23)c(C)c1`: the Potency result was “inactive”.

Regarding `Fc1ccc(-c2ncc3ccccn23)cc1`, the Potency entry is “inactive”.

In the case of `O=C(c1ccccc1)c1sc(Nc2ccc3c(c2)OCO3)nc1-c1ccccc1`, the Potency entry is “inactive”.

For the compound `CCCCNC(=O)CCN1N=C(c2ccccc2)CCC1=O`, the Potency result is “inactive”.

Consider `Cc1cc2c(cc1C)CSC(c1c(O)ccc3ccccc13)SC2`, for which the Potency is 35.5 µM (active).

Turning to `Cc1ccc(CNC(=O)c2ccc3c(O)c(O)c(-c4ccc(C)cc4)nc3c2)cc1`, the Potency result was “inactive”.

In the case of `O=C(c1cccnc1)N1CCN(Cc2ccc3ccccc3c2)CC1`, the Potency result is “inactive”.

On to `CCCCCCN1C[C@H](n2cc(-c3ccc(F)cc3)nn2)[C@@H](O)C[C@@H]1c1ccc(C)cc1`, for which the Potency is 39.8 µM (active).

`Cc1ccc(C(=O)CC(=O)c2ccc(C)cc2O)cc1`: the Potency entry was “inactive”.

As for `COc1ccc(-c2csc(-c3cccs3)n2)cc1OC`, the Potency result was “inactive”.

As for `CCSc1nnc(-c2sc3nnc(-c4ccccc4)c(-c4ccccc4)c3c2N)o1`, the Potency entry is “inactive”.

As for `CN1CCN(S(=O)(=O)c2cc([N+](=O)[O-])ccc2N/N=C/c2ccc(Cl)cc2)CC1`, the Potency result is “inactive”.

As to `Cn1c(-c2ccc(F)cc2)cnc1NCc1ccc(F)cc1F`, the Potency result is “inactive”.

As to `CCOC(=O)[C@]12CCC=C1N(Cc1cccc3ccccc13)C(=O)[C@H](CC(=O)NCc1ccc(OC)c(OC)c1)C2`, the Potency is 39.8 µM (active).

As to `CCN(CC)C1=CC2=CC(=C(C#N)C#N)CCC2CC1` (centres undefined), the Potency entry is “inactive”.

Take `Cc1ccc(NC(=S)NCc2ccccc2)cc1C`: the Potency result is “inactive”.

In the case of `COc1ccc2c(c1)CCc1cn3nc(C)cc3nc1-2`, the Potency entry is “inactive”.

Take `CCC/C=N/Nc1nc2ccccc2s1`: the Potency result is “inactive”.

As for `CCCN(CC1CC1)C(=S)NC(=O)c1ccccc1C`, the Potency result was “inactive”.

`C=C(C)COc1ccc(-c2n[nH]cc2-c2ccc(OC)c(OC)c2)c(O)c1`: the Potency was 44.7 µM (active).
